From PubChem
RAD54 branch: inhibitors of human RAD54 branch migration; Q92698; RAD54 Holliday junction branch migration, FAM/BHQ fluorescence; inhibition, % at 10.4 µM; actives 0.14% (n = 360,000); AID 602329;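 active means mean normalized replicate activity at least 40 and at least half of replicates scoring 40 or more; inconclusive means only one of the two criteria met; inactive means mean below 40 and under half of replicates reaching 40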;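 further: 0% = median of neutral control wells and 100% = median of positive control wells; inhibitors cause a drop in the FAM fluorescence signal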
Target sequence (Q92698 whole entry, looked up): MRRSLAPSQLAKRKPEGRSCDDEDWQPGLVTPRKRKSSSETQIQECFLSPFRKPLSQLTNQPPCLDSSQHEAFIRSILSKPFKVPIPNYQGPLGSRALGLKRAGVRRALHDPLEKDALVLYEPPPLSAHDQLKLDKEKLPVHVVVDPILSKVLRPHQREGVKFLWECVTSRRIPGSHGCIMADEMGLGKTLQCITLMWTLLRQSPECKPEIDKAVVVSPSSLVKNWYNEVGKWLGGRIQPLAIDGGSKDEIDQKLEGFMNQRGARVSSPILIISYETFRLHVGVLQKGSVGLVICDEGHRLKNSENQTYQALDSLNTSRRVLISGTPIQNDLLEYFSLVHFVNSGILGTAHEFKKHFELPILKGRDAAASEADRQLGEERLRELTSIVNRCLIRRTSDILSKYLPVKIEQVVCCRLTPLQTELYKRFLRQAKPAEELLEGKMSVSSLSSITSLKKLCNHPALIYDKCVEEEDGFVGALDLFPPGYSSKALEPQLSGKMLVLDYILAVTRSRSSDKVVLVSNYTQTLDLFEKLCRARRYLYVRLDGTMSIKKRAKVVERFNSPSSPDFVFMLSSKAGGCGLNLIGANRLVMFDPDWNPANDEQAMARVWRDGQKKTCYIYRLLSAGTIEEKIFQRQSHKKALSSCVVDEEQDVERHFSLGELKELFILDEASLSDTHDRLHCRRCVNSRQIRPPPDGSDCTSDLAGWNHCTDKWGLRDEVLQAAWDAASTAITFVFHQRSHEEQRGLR
dFosB act: mouse delta FosB homodimer activation; activation, % at 25 µM; P13346; purified delta FosB, TAMRA-CDK5 oligo fluorescence polarization; percent of positive-control signal above neutral wells; AID 493131; actives 0.99% (n = 340,000);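 active means mean activation above about 17%, with every replicate also reaching it, limit read from the data, passing the limit was not always enough; inconclusive means only one of the two conditions met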
DENV2 CPE: protects cells from dengue virus 2 cytopathic effect; DENV2-infected cells, cytopathic effect rescue, plate reader; CPE inhibition, % at 9.99 µM; actives 1.7% (n = 350,000); in the data active means CPE inhibition above about 20%, passing the limit was not always enough; inconclusive means no clear call, values can overlap the other calls; tested in BHK-21 cells;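 further: 0% = median of neutral control wells and 100% = median of positive control wells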
GSIS activator: primary screen for activators of insulin secretion dependent on glucose, INS-1E cells, GLuc reporter luminescence | activation, % at 16.6 µM | AID 743287 | INS-1E GLuc reporter insulin secretion, 2-3 h | actives 0.61% (n = 370,000);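 active means lowest replicate activation of at least 40%, so every replicate reaches that level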;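 further: 0% = median of neutral control wells and 100% = median of IBMX positive control wells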
RAD52 inh: inhibitors of human RAD52 DNA annealing; actives 0.46% (n = 360,000); AID 651710; inhibition, % at 18.7 µM; recombinant RAD52 DNA annealing, FRET fluorescence;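 active means every replicate showing at least 50% inhibition; inconclusive means mean inhibition at least 50% but not in every replicate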
MLL AF4-AF9 inh: MLL-AF4/AF9 protein interaction inhibition | P42568 | AlphaScreen, biotin-AF4 peptide binding to FLAG-AF9 | inhibition, % at 10 µM | actives 0.47% (n = 350,000) | AID 651704;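 active means every replicate reaching a set inhibition limit, whatever the replicate mean, cut at about 25% in these data; inconclusive means mean inhibition reaches that limit but some replicates miss it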;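 further: 0% = plate neutral control median and 100% = total signal loss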
* = called active by the depositor; ? = inconclusive; . = not tested or not shown. Shown are actives, neighbours in structure and some others; about 3.1% of the full set was active somewhere.

SMILES	RAD54 branch	dFosB act	DENV2 CPE	GSIS activator	RAD52 inh	MLL AF4-AF9 inh
Cc1ccccc1-c1ccc([C@@H]2[C@H](CO)N3CCCCN(C(=O)Nc4cccc(F)c4)C[C@@H]23)cc1	-17.4	.	37.7*	-12.3	21.3	9.0
CN(C)C(=O)[C@@H]1[C@@H](CO)[C@@H]2Cn3c(ccc(C4=CCCCC4)c3=O)[C@H]1N2C	9.7	.	-1.8	30.6	72.1*	1.0
C[C@H](CO)N1C[C@H](C)[C@H](CN(C)C)Oc2c(NC(=O)c3ccc(-c4nccs4)cc3)cccc2C1=O	7.8	.	-3.9	16.1	-3.9	-0.6
COc1ncc(C2=CC(=O)CC(C)(C)C2)cn1	-9.1	6.6	30.8*	3.9	-1.2	.
C/C(=N\NC(=S)NC(C)C)c1ccccc1	.	5.5	0.1	54.0*	4.3	11.2
COc1ccc2c3c([nH]c2c1)[C@@H](CO)N(Cc1cccc(F)c1)CC31CN(Cc2ccccn2)C1	.	.	38.8*	-1.5	-36.2	17.5
C[C@H](CO)N1C[C@H](C)[C@H](CN(C)C(=O)c2cccc(F)c2)Oc2cc(-c3cncnc3)ccc2S1(=O)=O	-2.1	.	4.9	-2.4	-4.0	-2.9
C[C@@H]1CN([C@@H](C)CO)C(=O)Cc2cc(N(C)C)ccc2O[C@H]1CN(C)Cc1ccc(C(=O)O)cc1	-2.5	.	11.4	-2.1	-0.3	0.0
COc1ccc(Nc2nc(N)c([N+](=O)[O-])c(NCc3ccccc3)n2)cc1	.	29.0*	4.8	5.9	1.8	1.2
CNC[C@@H]1Oc2c(NC(=O)Nc3ccc(OC)cc3)cccc2C(=O)N([C@H](C)CO)C[C@@H]1C	4.1	.	1.0	13.0	-24.9	1.5
NC(=O)CC(NC(=O)Cc1cccc2ccccc12)c1ccc(NC2CCN(Cc3ccccc3)CC2)c([N+](=O)[O-])c1 (stereo not drawn)	-5.0	1.0	19.9	2.3	-14.0	53.6*
Cc1cc(C(=O)Nc2cccc3c2O[C@@H](CN(C)Cc2ccc4c(c2)OCO4)[C@@H](C)CN([C@H](C)CO)C3=O)n(C)n1	-6.1	.	-3.7	1.8	10.2	-3.9
O=C(CSc1nnc(-c2ccncc2)o1)Nc1ccccc1Cl	5.1	-1.9	.	.	.	.
COc1ccc(NC(=O)N[C@H]2CC[C@@H](CCNS(=O)(=O)c3cccc(Cl)c3)O[C@@H]2CO)cc1	0.5	.	-5.8	0.6	-2.5	3.1
CO[C@H]1CN(C)C(=O)c2cc(NS(C)(=O)=O)ccc2OC[C@@H](C)N(C(=O)c2ccc3c(c2)OCO3)C[C@H]1C	-2.4	.	27.5*	11.8	-1.0	-1.8
CCOC(=O)c1c(CN2CCN(CCO)CC2)n(C)c2cc(Br)c(OC)cc12	35.2	14.5	.	3.4	.	.
CCOc1ccc(C(=O)NCC(=O)Nc2cc(C)ccn2)cc1OCC	0.7	-2.4	-6.6	44.3*	-10.0	1.1
CCn1nc(C)c(NC(=O)/C=C/c2ccc(OC)c(COc3ccc(Cl)cc3Br)c2)c1C	6.2	207.2*	.	.	.	.
CC(C)CC#Cc1ccc2c(c1)O[C@@H](CN(C)C(=O)Cc1ccccc1)[C@H](C)CN([C@H](C)CO)S2(=O)=O	6.4	.	-1.7	-10.7	15.2	0.3
CCOC(=O)c1ccccc1NC(=O)c1n[nH]c(=O)c2ccccc12	.	-17.3	.	82.3*	.	.
Cc1ccc([C@@H]2CC=C(C(=O)O)[C@H](c3ccc(Br)cc3)N2S(=O)(=O)c2ccccc2C)cc1	6.5	-2.5	28.3*	-11.4	-11.3	-2.6
COC(=O)C1=C(C)NC(=S)NC1c1cccc(OC)c1 (stereo not drawn)	.	.	-0.7	43.8*	-17.7	.
COc1ccc(S(=O)(=O)N(C)C[C@@H]2Oc3c(NC(=O)Nc4ccc(C(F)(F)F)cc4)cccc3C(=O)N([C@H](C)CO)C[C@@H]2C)cc1	2.6	.	10.2	-2.8	-12.1	-2.0
